Among all 2,500 compounds or so, about 1,100 (44%) were called active. The set was probably picked from earlier hits. The list shows a part of the results. A number with no mark means an inactive call.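 The calls were made as follows: active = inhibition above 50% at 4 µM in the single-point screen; inactive = inhibition of 50% or less.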

The nature of this assay: blockers of TNF-a NF-kB luciferase induction – cell-based, HEK293T NF-kB-Luc, luminescence, selectivity assay for NOD1/NOD2 signaling inhibitor project, primary screen (AID 1852). As to conditions: TNF-a induced, 14 h, at 4 µM, stronger effect = higher value.
The term inhibition denotes the relative decrease from the control value, in per cent. Consider `O=C1c2cccc(OCC(=O)N3CCCc4ccccc43)c2CCN1Cc1ccc(Br)cc1`, for which the inhibition was -77.8%.
As to `COC(=O)N1C(=O)[C@](CC(C)C)(c2ccccc2)N1C(=O)OC`, the inhibition is 45.2%.
Take `Cc1cccc2cc3c(N)c(C(=O)Nc4ccc(N5CCOCC5)cc4)sc3nc12`: the inhibition is 36.4%.
For the compound `Brc1cccc(CSc2nnc(-c3ccncc3)o2)c1`, the inhibition is 44.3%.
On to `COc1ccc(C(C(=O)NC2CCCCC2)N(C(=O)CCl)c2ccc(C)cc2)cc1` (centres undefined), for which the inhibition was 37%.
On to `CN1CCN(Cc2nc(Cc3cccc(F)c3)no2)CC1c1ccccc1` (centres undefined), for which the inhibition was 3.2%.
For the compound `Cc1c(C(=O)N2CCN(c3ccc(F)cc3)CC2)sc2ncnc(N3CCN(c4ccccn4)CC3)c12`, the inhibition is 15.6%.
`CNc1nc(-c2ccc3c(c2)CCN3S(=O)(=O)c2ccccc2)c(C)s1`: the inhibition is 79.2% (active).
For the compound `CC1CCc2sc3ncnc(N4CCOCC4)c3c2C1` (centres undefined), the inhibition is 29.3%.
In the case of `COC(=O)Cc1[nH]n(-c2nc3ccccc3s2)c(=O)c1C(C)=Nc1ccc(C)cc1`, the inhibition was 55.7% (active).
In the case of `O=S1(=O)C=C(Sc2nc3ccccc3s2)c2ccccc21`, the inhibition was 82.7% (active).
As to `CCN1C/C(=C/c2cccc([N+](=O)[O-])c2)C(=O)/C(=C/c2cccc([N+](=O)[O-])c2)C1`, the inhibition was 106% (active).
On to `CC1CCCN(c2ncnc3c2cnn3-c2ccc(Cl)cc2)C1` (centres undefined), for which the inhibition is 45.4%.
Take `O=[N+]([O-])c1ccc(/C=N/N=C/c2ccc([N+](=O)[O-])o2)o1`: the inhibition was 83% (active).
`CCOc1cc(/C=C2\C(=N)N3N=C(S(C)(=O)=O)SC3=NC2=O)ccc1OCCOc1cccc(OC)c1`: the inhibition is -31.3%.
The figure for `Cc1ccc(CSC(Nc2ccc(F)cc2)=C(C#N)C#N)cc1` is 74.6% (active).
As for `CCCC(Oc1ccc(Br)cc1)c1nc2c3cc(OC)c(OC)cc3nc(=S)n2[nH]1` (centres undefined), the inhibition was 104% (active).
Regarding `N#CC1=C(N)N2C(=C(C#N)C1c1ccc(Br)cc1)Nc1ccccc12` (centres undefined), the inhibition is 86.9% (active).
With `c1ccc(CC2CCN(c3ncnc4sccc34)CC2)cc1`, the inhibition is 42.7%.
Consider `O=C(c1cc(COc2c(F)cccc2F)on1)N1CCC(c2ccncc2)CC1`, for which the inhibition was 41.3%.
For `COc1ccc(C(=O)/C(C#N)=N/Nc2cccc([N+](=O)[O-])c2)cc1` the value was 87.9% (active).
As to `O=c1c2cc(Br)ccc2nc(-c2ccc(Cl)cc2)n1O`, the inhibition is -30%.
Consider `Oc1c(I)cc(I)c2cccnc12`, for which the inhibition is 89% (active).
For `O=C(Nc1ccc([N+](=O)[O-])cc1)Nc1nc(-c2ccc(Cl)s2)cs1`, the inhibition is 42.8%.
Regarding `O=[N+]([O-])c1ccc(/C=N/NC(=S)Nc2ccc(Cl)cc2Cl)s1`, the inhibition is 31.8%.
For `C[C@@H](C(=O)Nc1ccc2ccccc2c1)[C@@H]1C[C@@]1(C)[C@@H](NC(=O)c1cnccn1)c1ccccc1`, the inhibition is -2.6%.
As for `CC1C/C(=C/c2ccccn2)C(=O)/C(=C/c2ccccn2)C1` (centres undefined), the inhibition was 96.2% (active).
For `COc1ccccc1C1/C(=C(/O)c2ccc(OC(C)C)cc2)C(=O)C(=O)N1c1cc(C)on1` (centres undefined), the inhibition is 35.4%.
For `Cc1ccc(NS(=O)(=O)c2cc([N+](=O)[O-])ccc2NNC(=S)Nc2cc(C)ccc2C)c(C)c1` the value was 77.3% (active); for `COCCCn1c(=O)c2sccc2n(Cc2cccc(C)c2)c1=O`, 29.7%.
With `NC(=S)n1[nH]c(-c2ccc([N+](=O)[O-])cc2)c(N=Nc2ccc(Cl)cc2)c1=O`, the inhibition was 88.7% (active).
The figure for `CCN(CC)S(=O)(=O)c1ccc2[nH]cc(C(=O)NCCC3=CCCCC3)c(=O)c2c1` is 38.4%; for `C=CCn1c(Oc2ccc(C(=O)OC)cc2)nc2c1c(=O)n(C)c(=O)n2C` it is 47.2%.
Take `O=C(COc1ccc(Br)cc1)Nc1ccc(Cc2ccncc2)cc1`: the inhibition was 64.1% (active).
On to `CCCCc1cc(=O)oc2cc(OCC(=O)Nc3cccnc3)c(Cl)cc12`, for which the inhibition was 85.3% (active).
`COc1cccc(N=Nc2ccc(O)c3ncccc23)c1`: the inhibition was 61% (active).
With `COc1ccc(-c2nc(CN3CCN(c4ncnc5ccccc45)CC3)c(C)o2)c(OC)c1`, the inhibition was 23.9%.
Regarding `Cc1nc2ccc(NS(=O)(=O)c3ccc(F)c(C)c3)cc2[nH]1`, the inhibition was 42.8%.
Consider `CC1CCCCN1S(=O)(=O)c1ccc(C(=O)Nc2nnc(-c3ccccc3Cl)o2)cc1` (centres undefined), for which the inhibition is 97.2% (active).
As to `CCc1nc(SCC(=O)N2c3ccccc3CC2C)c2c(C)c(C)sc2n1` (centres undefined), the inhibition was -10%.
Take `Cc1ccc(C)c(OCC(=O)Nc2nc3ccc([N+](=O)[O-])cc3s2)c1C`: the inhibition was 43.5%.
On to `O=C(Nc1nc(-c2ccc3c(c2)OCO3)cs1)c1ccncc1`, for which the inhibition was 34.9%.
The figure for `CCCCN(c1ccccc1)c1ncnc(N)c1[N+](=O)[O-]` is 83.7% (active); for `Cc1ccc(CNC(=O)[C@H](C)[C@H]2C[C@]2(C)[C@H](NC(=O)OCc2ccccc2)c2ccccc2)o1` it is 1.6%; for `c1ccc(CCc2nn3c(-c4ccncc4)nnc3s2)cc1` it is 82.6% (active).
As to `Cc1cccc(C(=O)Nc2scc(CC(C)C)c2C(=O)O)c1`, the inhibition was -33.5%.
Take `Nc1nc(CCl)nc(Nc2ccc3ccccc3c2)n1`: the inhibition was -13.4%.
With `Cc1ccc(N=Nc2ccc(O)c3ncccc23)cc1C`, the inhibition is 105% (active).
In the case of `CCCCCc1ccc(OCCCC[n+]2ccc(C)cc2)c(CCCCC)c1`, the inhibition is 6.6%.
`Cc1ccc(/C=C2\SC(=S)N(CCCC(=O)NNC(=O)c3ccccc3O)C2=O)cc1`: the inhibition was 67.9% (active).
The figure for `COc1cc(OC)c(OC)cc1/C=C1\CCC/C(=C\c2cc(OC)c(OC)cc2OC)C1=O` is 41.8%.
Turning to `Fc1ccc(NC(=S)N2CCCN(c3ccc(C(F)(F)F)cn3)CC2)c(F)c1`, the inhibition is 55.6% (active).
For `O=C(O)CSc1ncnc2sc3c(c12)CCCC3` the value was 31.1%; for `CN(Cc1nccs1)C(=O)c1cc(COc2cccc3cnccc23)on1`, 66.3% (active).
`CCOC(=O)c1sc(NC(=O)CSc2n[nH]c(-c3ccccc3)n2)c(C#N)c1C`: the inhibition is 38.1%.
On to `CCOC(=O)c1sc(NC(=O)CSc2nc3c(cc2C#N)CCCCCC3)c(C#N)c1C`, for which the inhibition is 52.1% (active).
The figure for `CC(=O)O[C@]1(C(C)=O)CC[C@H]2[C@@H]3C=CC4=CC(=O)C=C[C@]4(C)[C@H]3CC[C@@]21C` is 32.7%.
The figure for `O=C(Nc1ccc(C(F)(F)F)cc1)C1CCN(S(=O)(=O)c2ccc(N3CCCC3=O)cc2)CC1` is 63.7% (active).
For `COc1ccc(CC(=O)Nc2cccc(-c3nnc(-c4ccc(C)cc4)o3)c2)cc1OC` the value was 77.2% (active); for `O=S(=O)(Nc1nc2ccccc2nc1Nc1ccc2c(c1)OCO2)c1ccc(F)cc1`, 18%.
As for `C/C(=N\NC(=O)c1cc(Br)ccc1O)c1ccccn1`, the inhibition is 25.1%.
`C/C(Cl)=C/Cn1c(SC(C)C)nc2c1c(=O)[nH]c(=O)n2C`: the inhibition was -13.9%.
As for `O=C(O)c1cccc(S(=O)(=O)Nc2ccccc2Cc2ccccc2)c1`, the inhibition was 14.3%.
For `CC(C)CCn1c(Sc2nc3ccccc3o2)nc2c1c(=O)[nH]c(=O)n2C`, the inhibition is 26.6%.

These data come from PubChem BioAssay AID1852 (Sanford-Burnham Center for Chemical Genomics, 2009).
